# Compounds with a hit are over-represented: about 1.7% of the library has one in this group of screens.
# Peg3 imprint – qHTS Assay for Compounds that Induce Erasure of Genomic Imprints | mouse ES Peg3-LacZ reporter, beta-gal luminescence, 40 h | AID 1948, 2009 | 0.02% of 110,000 active | Potency, µM (titrated, usually from 60.7 µM), for the others: at the top dose activity change, positive = activation, actives largely listed as activators
#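 Each well holds 300 Peg3LacZ-Neo (maternal) female ES cells incubated 40 h at 37C, 5% CO2. LacZ is measured by BetaGlo luminescence, with AC50 and maximum efficacy derived from dose-response curves.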
# IkB sig inh – IkB Signaling. ABC-DLBCL IkBa-CBG/CBR dual luciferase ratio, 4 h; response scale: scaled: untreated 0%, proteasome inhibitor 100%. Potency, µM (series often up to 57.1 µM), for the others: at the highest dose IkBa stabilization activation. 0.04% of 110,000 active. AID 445, 2006; active = well fitted curve in the direction sought with a large enough effect in the signal ratio, not every such curve was filed as active; inconclusive = small, poorly fitted or top-dose-only effect, or a change in a side signal; the % refers to the signal ratio;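 also: the direction sought is a rising ratio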
#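 Curves were fitted separately to fusion (green), unfused (red) and ratio luminescence, then classed by r2, magnitude and activity. Cells: OCI-Ly3, 4 h compound plus doxycycline at 37C; 10 uM MG-132 defined full response.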
# p53ts 32C kill – qHTS Screen for Compounds that Selectively Target Cancer Cells with p53 Mutations: Cytotoxicity of p53ts Cells at the Permissive Temperature. H1299-p53A138V at 32C, ATP luminescence viability, 24 h. Potency, µM (highest dose often 46.1 µM), for inactives: at the top dose activity change, negative = cytotoxicity, actives largely listed as cytotoxic. 0.93% of 130,000 active;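 also: 0% = DMSO and -100% = full killing by reference compound; nearly all actives have a fitted effect of over 55% in size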
#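 Viability by ATPlite luminescence after 24 h compound treatment (up to 46 uM) at the permissive 32C. Cells are H1299 carrying p53 A138V. Scale runs from DMSO basal to 100 uM tamoxifen as full kill; AC50 from Hill fits.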
# p53ts 39C tox – qHTS Screen for Compounds that Selectively Target Cancer Cells with p53 Mutations: Cytotoxicity of p53ts Cells at the Nonpermissive Temperature. H1299-p53A138V viability at 39C, ATP luminescence, 24 h. Potency, µM (highest dose often 46.1 µM), inactives show at the top dose activity change, negative = cell killing, hits mostly cytotoxic. 1.5% of 130,000 active; also: % is scaled to controls: 0 for no effect and ±100 for the full control effect; nearly all actives have a fitted effect of over 55% in size
# * hit, by the source's call; ? = inconclusive; nt = not tested or not shown; ! = repeats disagree; [ ] = another dose, or the depositor's remark. Unless noted, calls follow the shape of the dose curve; as a rule, active = well fitted curve in the direction sought with a large enough effect; inconclusive = small, poorly fitted or top-dose-only effect, or another doubt; inactive = no such curve, though single readings can be large; an effect the other way counts as inactive or inconclusive. Potency is read from the fitted curve at half-maximal effect.
SMILES,Peg3 imprint,IkB sig inh,p53ts 32C kill,p53ts 39C tox
COC(=O)Cc1c(C)nc2nc(-c3ccc(C)cc3)[nH]n2c1=O,-19%[10.9 µM],?,10µM*,?
CN(C)C(=O)c1ccc(-c2ccc3ncnc(NC4CCNCC4)c3c2)cc1,-25%,2%[11.4 µM],0%,2%
COc1ccc(N(Cc2ccccc2)C(=O)c2nc(S(C)(=O)=O)ncc2Cl)cc1,-38%[10.9 µM],?,7.9µM*,4µM*
Clc1ccccc1C(c1ccccc1)(c1ccccc1)n1ccnc1,-21%,3%[25.6 µM],35%[20.6 µM],25µM*!
CCCCCc1nn2cc(-c3ccccc3)nc2s1,-40%[10.9 µM],?,?,10µM*
OC1c2ccccc2-c2nc3ccccc3cc21 (configuration not stated),-86%,nt,?,10µM*
Cc1cc(NCCN2CCOCC2)n2ncc(-c3ccccc3)c2n1,0%,1%,-4%,-7%
O=S(=O)(Nc1cccc(-c2ccc(N3CCCCC3)nn2)c1)c1ccc(F)cc1F,-18%[10.9 µM],-2%,13µM*,?
CC(C)(C)OC(=O)N1CCC(c2c(C(=O)NCCN3CCC(Cc4ccccc4)CC3)cnn2-c2cccc(Cl)c2)CC1,-23%[10.9 µM],?,?,20µM*
Cc1ccc(N=c2oc3cc(O)ccc3cc2C(N)=O)cc1,-26%,?,?,7.9µM*
CCOc1ccc(OCc2cccc(C(=O)N3CCOCC3)c2)cc1,-99%,?,10µM*,13µM*
Cn1cc(-c2cc3n(n2)CCC(=O)N3CCCC(=O)Nc2ccc(Cl)cc2)c2ccccc21,-20%[10.9 µM],?,-2%,-3%
Cc1nn2cc(-c3ccc(OC(C)C)cc3)nc2s1,-63%[10.9 µM],-4%,13µM*,10µM*
Cc1ccc(-c2nc3cc(C)ccc3o2)cc1,-31%,?,10µM*,?
CC1=C(CC[C@H](C)CO)O[C@@H]2C[C@@H]3[C@H]4CC[C@H]5C[C@@H](O)CC[C@]5(C)[C@@H]4CC(=O)[C@@]3(C)[C@@H]12,2%[10.9 µM],5%[11.4 µM],0%[9.22 µM],-5%[9.22 µM]
C[C@@H]1OC2C3=C(C(=O)[C@H]4O[C@@H]4[C@H]3O)[C@@H]1[C@H]1[C@H](C)OC=C3[C@H](O)[C@H]4O[C@H]4/C(=N\OCc4ccccc4)[C@@]321,nt,nt,13%[9.22 µM],4µM*
Cc1cccc(NC(=O)c2cc(-c3ccc4c(c3)OCCO4)on2)c1,7%[10.9 µM],?,1µM*,1µM*
O=C(O)c1cccc(COc2ccccc2Cl)c1,-96%,?,10µM*,13µM*
CCOc1ccccc1/C=C/c1onc(C)c1S(=O)(=O)N1CCC(C(=O)N(CC)CC)CC1,-8%[10.9 µM],1%,13%,-8%
COC(=O)Cc1c(C)nc2nc(-c3ccccc3)[nH]n2c1=O,-37%,15%,-24%,-8%
Cc1ccc(NC(=O)Cn2c(=O)n(Cc3ccco3)c(=O)c3ccc(C(=O)NC4CCCC4)cc32)c(C)c1,-12%[10.9 µM],-1%,-27%,13µM*
COc1ccccc1-c1nc(NCCc2cnc[nH]2)c2ccccc2n1,?,-6%[11.4 µM],1%,-10%
COc1cccc(-c2cc(C(F)(F)F)n3nc(N)nc3n2)c1,-11%,-2%,-5%,-9%
CCOc1ccccc1NC(=O)c1sc2nc(C)cc(C)c2c1N,23%[10.9 µM],4%,5%,1%
CC(=O)NCCNc1nc(-c2cccnc2)nc2ccccc12,?,-2%[11.4 µM],7%,6%
SMILES,Peg3 imprint,IkB sig inh,p53ts 32C kill,p53ts 39C tox
CCOc1ccc(CNC(=O)c2ccc(NC(=O)c3nsc4ccccc34)cc2)cc1,-10%[10.9 µM],?,-26%,-28%
Cc1cccc(-n2ncc3c(NC(C)C)ncnc32)c1,-34%,?,13µM*,16µM*
COc1ccc(OCC(=O)Nc2ccc3c(c2)nc2n3CCSC2)cc1,4%,0%,-4%,-12%
C[C@]12C=CC(=O)C=C1CCC1C2C(=O)C[C@]2(C)C1CC[C@]2(O)C(=O)CO (some centres not stated),-6%,nt,9%,3%
O=S(=O)(c1ccccc1)c1nc(-c2ccc(F)cc2)oc1N1CCCCCC1,-21%[10.9 µM],?,5%,12%
Cc1cccc(CS(=O)(=O)c2ncc(Cl)c(C(=O)Nc3nnc(C(C)C)s3)n2)c1,-23%[10.9 µM],4%,16µM*,5µM*
Cc1cc(=O)n2[nH]c(NCc3ccc(F)cc3)nc2n1,-4%[10.9 µM],1%,-4%,-3%
O=C(N/N=C/c1cccs1)c1ccc2c(c1)OCO2,nt,nt,8.9µM*,10µM*
Cc1ccc(C)c(Nc2cc(C(=O)NCCCN(C)C3CCCCC3)c3ccccc3n2)c1,-12%[10.9 µM],?,-9%,?
O=S1(=O)N=C(Nc2nc3c(s2)CCCC3)c2ccccc21,-83%,?,5µM*,4µM*
CCCSc1oc(-c2cccs2)nc1S(=O)(=O)c1ccc(C)cc1,-19%[10.9 µM],?,1%,1%
N=c1n(CCO)c2ccccc2n1CCOc1ccc(Cl)cc1Cl,-33%,?,?,13µM*
COc1cc(C)cc2oc(=O)c(CC(=O)NCCc3ccc(Cl)cc3)c(C)c12,9%[10.9 µM],?,-22%,13µM*
COc1cccc(-c2cn3nc4c(nc3n2)CCCC4)c1,-94%,?,5µM*,5µM*
Cc1ccc(C2c3c(-c4cc(C)ccc4O)n[nH]c3C(=O)N2Cc2ccco2)cc1 (configuration not stated),-6%[10.9 µM],?,?,25µM*
CCOc1ccc2nc(N3CCCC(C(=O)NCCCOC)C3)sc2c1 (configuration not stated),14%[10.9 µM],-1%,?,10µM*
CCCC(=O)Nc1cccc(-c2nc3cc(C)c(C)cc3o2)c1C,-19%[10.9 µM],?,2µM*,2.5µM*
CCn1cc(C(=O)O)c(=O)c2ccc(Cc3ccccc3)nc21,nt,0%,nt,nt
COc1ccc(-n2cc(-c3ccc4c(c3)OCO4)n(CC(=O)Nc3cc(Cl)ccc3C)c2=O)cc1,-12%[10.9 µM],?,10µM*,10µM*
CCc1nnc(NC(=O)c2c(OC)cccc2OC)s1,-2%,1%,6%,4%
COc1ccc(OCCn2c(=N)n(CCO)c3ccccc32)cc1,-13%,2%,-2%,-17%
CN(C)C(=O)c1ccc(-c2nccc(NCc3cccs3)n2)cc1,?,-1%[11.4 µM],6%,-13%
CC(C)NC(=O)c1ccc(-n2c(-c3ccccc3)cc3c2CCCCC3)cc1,-7%[10.9 µM],?,14%,-11%
COc1ccc(-n2cc(-c3ccc4c(c3)OCO4)n(CC(=O)Nc3cccc(C)c3C)c2=O)c(OC)c1,2%[10.9 µM],?,-20%,-28%
O=C(NCCc1ccccc1)c1ccc2c(c1)nc1n2CCOC1,-25%[10.9 µM],-3%,13µM*,10µM*
SMILES,Peg3 imprint,IkB sig inh,p53ts 32C kill,p53ts 39C tox
COc1ccccc1CNc1nc(-c2ccc(C(=O)N(C)C)cc2)nc2ccccc12,-26%,-4%[11.4 µM],1%,-10%
CCC(=O)Nc1ccc(NC(=O)c2ccco2)cc1,-34%,3%,13µM*,10µM*
COC(=O)[C@](C)(N)Cc1ccc(O)cc1,nt,-4%,21%,12%
O=C(CC(c1ccccc1)c1cc(Br)ccc1O)NCCN1CCOCC1 (configuration not stated),-7%,4%,1%,8%
O=C(CSc1c2c(nc3ccc(Cl)cc13)CCCC2)N1CCN(C(=O)c2ccco2)CC1,-29%,?,?,6.3µM*
CC(=O)[C@@H]1[C@H]2[C@H](C(=O)[C@H]3OC[C@@H]2O3)[C@H]2C=Cc3ccccc3N21,-39%,nt,?,?
CC(=O)Nc1cccc(NC(=O)CSc2ccc(-c3sc(-c4ccccc4)nc3C)nn2)c1,-20%[10.9 µM],?,14%,7.9µM*

# Screening results as filed in PubChem BioAssay.
